Source: the supplement of paper PMC6411743
± gives the standard deviation of the averaged measurements. The full data set covers some 5,400 targets. This sample favours those with the largest changes.

Compound: Nc1nc2c(ncn2[C@@H]2O[C@H](COP(=O)(O)OP(=O)(O)OP(=O)(O)O)[C@@H](O)[C@H]2O)c(=O)[nH]1 [guanosine triphosphate]
Test: NP40-soluble protein abundance relative to vehicle (solubility fold change) (ratio); higher = more soluble protein in presence of GTP
Summary of the method: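 Across three independent experiments, values are fold changes against the detergent-processed vehicle for each replicate, based on vsn-normalised intensities. The samples were Jurkat crude lysate treated with eight concentrations (0.1 to 10 mM) for 10 min at room temperature and then 3 min at 37 °C. Lysate was solubilised with 0.8% NP40 and benzonase, ultracentrifuged, and the supernatant analysed by TMT-labelled LC-MS/MS.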

UniProt Q9NPD3, sequence (Q9NPD3 whole entry): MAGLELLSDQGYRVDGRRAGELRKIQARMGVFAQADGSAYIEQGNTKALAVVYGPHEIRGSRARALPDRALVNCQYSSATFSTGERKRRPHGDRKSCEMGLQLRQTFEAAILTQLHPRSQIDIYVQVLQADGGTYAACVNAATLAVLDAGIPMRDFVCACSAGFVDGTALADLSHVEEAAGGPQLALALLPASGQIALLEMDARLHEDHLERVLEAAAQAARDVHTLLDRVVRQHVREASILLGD
UniProt Q9BTY7, sequence (Q9BTY7 whole entry): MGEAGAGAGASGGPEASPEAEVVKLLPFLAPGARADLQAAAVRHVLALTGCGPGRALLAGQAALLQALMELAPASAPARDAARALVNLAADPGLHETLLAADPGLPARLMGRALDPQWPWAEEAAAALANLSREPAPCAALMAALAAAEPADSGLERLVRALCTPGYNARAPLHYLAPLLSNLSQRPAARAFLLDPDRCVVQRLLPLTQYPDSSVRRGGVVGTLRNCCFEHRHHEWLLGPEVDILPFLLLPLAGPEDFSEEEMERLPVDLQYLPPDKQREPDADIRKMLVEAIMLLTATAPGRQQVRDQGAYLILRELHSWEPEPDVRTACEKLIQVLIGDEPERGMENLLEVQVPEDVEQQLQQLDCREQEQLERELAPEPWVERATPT
UniProt Q9NR30, sequence (Q9NR30 whole entry): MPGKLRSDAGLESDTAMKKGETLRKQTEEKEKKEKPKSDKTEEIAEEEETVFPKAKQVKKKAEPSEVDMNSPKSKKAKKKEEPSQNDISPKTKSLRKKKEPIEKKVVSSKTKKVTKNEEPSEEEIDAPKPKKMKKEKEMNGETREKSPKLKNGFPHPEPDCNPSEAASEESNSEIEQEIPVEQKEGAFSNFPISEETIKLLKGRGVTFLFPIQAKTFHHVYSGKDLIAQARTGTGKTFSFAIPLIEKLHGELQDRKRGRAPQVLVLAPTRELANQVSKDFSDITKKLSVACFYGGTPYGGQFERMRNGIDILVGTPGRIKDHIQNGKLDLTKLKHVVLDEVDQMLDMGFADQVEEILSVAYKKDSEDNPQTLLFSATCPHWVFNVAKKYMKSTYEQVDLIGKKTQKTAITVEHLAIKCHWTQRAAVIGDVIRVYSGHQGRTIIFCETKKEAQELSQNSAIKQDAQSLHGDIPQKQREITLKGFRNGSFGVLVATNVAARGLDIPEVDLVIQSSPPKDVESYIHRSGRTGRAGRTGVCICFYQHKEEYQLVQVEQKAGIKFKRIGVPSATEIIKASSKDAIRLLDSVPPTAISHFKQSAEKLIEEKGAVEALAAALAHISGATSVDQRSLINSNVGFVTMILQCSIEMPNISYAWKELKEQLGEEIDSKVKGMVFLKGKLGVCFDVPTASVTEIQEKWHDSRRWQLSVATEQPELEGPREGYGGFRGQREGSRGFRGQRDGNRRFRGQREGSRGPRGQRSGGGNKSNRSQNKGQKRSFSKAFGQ
UniProt Q9UNE7, sequence (Q9UNE7 whole entry): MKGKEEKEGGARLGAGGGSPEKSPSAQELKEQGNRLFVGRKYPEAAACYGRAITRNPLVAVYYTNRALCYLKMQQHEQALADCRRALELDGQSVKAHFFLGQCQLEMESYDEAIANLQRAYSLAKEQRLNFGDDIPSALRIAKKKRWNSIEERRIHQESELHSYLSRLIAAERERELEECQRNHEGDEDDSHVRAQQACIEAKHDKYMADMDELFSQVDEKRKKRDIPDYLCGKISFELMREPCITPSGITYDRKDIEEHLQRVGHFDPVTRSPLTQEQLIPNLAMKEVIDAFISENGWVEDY
UniProt Q9BSF4, sequence (Q9BSF4 whole entry): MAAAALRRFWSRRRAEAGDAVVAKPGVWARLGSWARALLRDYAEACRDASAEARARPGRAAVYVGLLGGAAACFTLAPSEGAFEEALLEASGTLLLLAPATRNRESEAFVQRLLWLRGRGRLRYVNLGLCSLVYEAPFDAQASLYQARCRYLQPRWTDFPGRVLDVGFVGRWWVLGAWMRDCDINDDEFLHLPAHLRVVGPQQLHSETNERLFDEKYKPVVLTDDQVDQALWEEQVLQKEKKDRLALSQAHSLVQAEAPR
UniProt Q96EM0, sequence (Q96EM0 whole entry): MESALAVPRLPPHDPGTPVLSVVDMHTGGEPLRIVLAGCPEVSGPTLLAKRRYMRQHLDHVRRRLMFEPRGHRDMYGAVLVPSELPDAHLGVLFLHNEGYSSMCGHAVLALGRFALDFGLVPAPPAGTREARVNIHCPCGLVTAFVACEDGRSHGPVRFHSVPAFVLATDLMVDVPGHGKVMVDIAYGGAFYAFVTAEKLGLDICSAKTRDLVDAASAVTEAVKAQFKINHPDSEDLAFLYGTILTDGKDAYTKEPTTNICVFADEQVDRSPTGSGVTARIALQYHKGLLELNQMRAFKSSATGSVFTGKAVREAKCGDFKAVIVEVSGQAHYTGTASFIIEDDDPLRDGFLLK
UniProt Q9HA64, sequence (Q9HA64 whole entry): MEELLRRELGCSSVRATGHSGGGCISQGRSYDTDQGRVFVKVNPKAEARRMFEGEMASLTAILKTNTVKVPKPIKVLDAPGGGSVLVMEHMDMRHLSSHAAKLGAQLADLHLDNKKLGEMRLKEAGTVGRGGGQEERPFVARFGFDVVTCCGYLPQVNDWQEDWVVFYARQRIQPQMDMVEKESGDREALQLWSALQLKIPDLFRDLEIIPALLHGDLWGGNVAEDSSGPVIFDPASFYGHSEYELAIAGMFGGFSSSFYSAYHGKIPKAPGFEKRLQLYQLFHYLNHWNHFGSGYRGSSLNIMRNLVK
UniProt Q9UKA9, sequence (Q9UKA9 whole entry): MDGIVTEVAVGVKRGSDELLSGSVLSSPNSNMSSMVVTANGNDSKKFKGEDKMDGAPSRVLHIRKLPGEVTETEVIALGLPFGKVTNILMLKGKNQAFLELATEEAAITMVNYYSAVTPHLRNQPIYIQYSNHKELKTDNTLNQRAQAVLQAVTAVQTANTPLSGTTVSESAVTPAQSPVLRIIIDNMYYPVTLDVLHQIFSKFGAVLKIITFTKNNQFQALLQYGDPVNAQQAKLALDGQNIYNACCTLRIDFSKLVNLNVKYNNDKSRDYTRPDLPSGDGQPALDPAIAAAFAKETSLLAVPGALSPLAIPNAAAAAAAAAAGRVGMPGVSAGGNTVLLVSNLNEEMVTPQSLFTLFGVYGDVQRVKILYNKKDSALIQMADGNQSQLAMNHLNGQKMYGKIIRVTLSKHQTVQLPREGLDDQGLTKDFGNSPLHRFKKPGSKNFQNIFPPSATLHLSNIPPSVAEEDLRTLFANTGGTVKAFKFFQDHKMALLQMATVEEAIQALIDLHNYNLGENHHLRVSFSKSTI
UniProt Q9Y2S2, sequence (Q9Y2S2 whole entry): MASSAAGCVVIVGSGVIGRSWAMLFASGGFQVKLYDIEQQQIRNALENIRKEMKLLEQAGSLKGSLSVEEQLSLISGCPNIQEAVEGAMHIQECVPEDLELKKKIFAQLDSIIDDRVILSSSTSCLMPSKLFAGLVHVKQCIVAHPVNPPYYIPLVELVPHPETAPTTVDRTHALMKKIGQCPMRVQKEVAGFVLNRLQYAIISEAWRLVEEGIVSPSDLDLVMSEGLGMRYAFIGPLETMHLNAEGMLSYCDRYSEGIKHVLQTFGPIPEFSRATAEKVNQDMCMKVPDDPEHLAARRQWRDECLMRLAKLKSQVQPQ
UniProt Q96BS2, sequence (Q96BS2 whole entry): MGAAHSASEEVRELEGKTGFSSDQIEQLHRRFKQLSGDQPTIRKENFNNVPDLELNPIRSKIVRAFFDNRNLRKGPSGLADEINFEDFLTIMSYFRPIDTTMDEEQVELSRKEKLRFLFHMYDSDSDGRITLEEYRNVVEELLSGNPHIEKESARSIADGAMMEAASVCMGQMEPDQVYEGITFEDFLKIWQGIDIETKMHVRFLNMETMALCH
UniProt Q9Y3L3, sequence (Q9Y3L3 whole entry): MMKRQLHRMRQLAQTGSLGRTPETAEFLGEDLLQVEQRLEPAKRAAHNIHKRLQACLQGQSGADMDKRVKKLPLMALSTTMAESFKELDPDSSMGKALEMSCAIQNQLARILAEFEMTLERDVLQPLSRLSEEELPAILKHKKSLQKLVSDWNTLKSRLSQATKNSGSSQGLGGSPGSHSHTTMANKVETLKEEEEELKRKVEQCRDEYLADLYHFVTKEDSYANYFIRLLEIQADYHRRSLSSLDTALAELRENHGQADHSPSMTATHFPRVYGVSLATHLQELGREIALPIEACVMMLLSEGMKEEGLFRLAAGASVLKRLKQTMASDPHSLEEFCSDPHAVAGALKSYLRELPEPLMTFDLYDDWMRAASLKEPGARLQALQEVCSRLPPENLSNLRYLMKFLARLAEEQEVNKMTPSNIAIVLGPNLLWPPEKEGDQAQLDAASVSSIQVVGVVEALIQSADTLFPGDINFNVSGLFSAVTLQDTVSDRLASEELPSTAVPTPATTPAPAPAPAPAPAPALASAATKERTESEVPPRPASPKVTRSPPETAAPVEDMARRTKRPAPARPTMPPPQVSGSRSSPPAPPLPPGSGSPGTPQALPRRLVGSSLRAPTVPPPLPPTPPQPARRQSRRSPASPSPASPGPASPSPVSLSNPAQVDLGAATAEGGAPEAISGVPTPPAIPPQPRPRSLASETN
UniProt Q9H944, sequence (Q9H944 whole entry, one chain of several): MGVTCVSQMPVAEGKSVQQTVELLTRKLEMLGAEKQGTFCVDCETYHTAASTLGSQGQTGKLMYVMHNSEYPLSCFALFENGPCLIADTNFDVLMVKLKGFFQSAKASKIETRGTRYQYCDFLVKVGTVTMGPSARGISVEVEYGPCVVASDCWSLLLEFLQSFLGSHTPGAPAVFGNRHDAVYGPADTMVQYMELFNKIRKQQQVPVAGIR
UniProt Q9Y3E2, sequence (Q9Y3E2 whole entry): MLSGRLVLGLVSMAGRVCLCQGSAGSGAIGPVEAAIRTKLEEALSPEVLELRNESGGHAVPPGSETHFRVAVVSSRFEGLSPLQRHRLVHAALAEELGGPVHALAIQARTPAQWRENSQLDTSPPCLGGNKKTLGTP

Target	NP40-soluble protein abundance (concentration: 0.1mM)	NP40-soluble protein abundance (concentration: 0.5mM)	NP40-soluble protein abundance (concentration: 1mM)	NP40-soluble protein abundance (concentration: 2mM)	NP40-soluble protein abundance (concentration: 4mM)	NP40-soluble protein abundance (concentration: 6mM)	NP40-soluble protein abundance (concentration: 8mM)	NP40-soluble protein abundance (concentration: 10mM)
BOLA1 (UniProt Q9Y3E2)	0.909 ± 0.069	0.941 ± 0.075	0.943 ± 0.06	0.943 ± 0.028	0.908 ± 0.073	0.933 ± 0.059	0.903 ± 0.038	1.04 ± 0.055
DDX21 (UniProt Q9NR30)	1.11 ± 0.027	1.1 ± 0.048	1.18 ± 0.026	1.32 ± 0.019	1.56 ± 0.018	1.82 ± 0.028	2.13 ± 0.038	2.698 ± 0.024
UniProt Q96RW7|Q96RW7-2	1.17 ± 0.29	1.11 ± 0.23	0.938 ± 0.16	1.06 ± 0.37	0.985 ± 0.2	0.889 ± 0.19	0.892 ± 0.13	0.924 ± 0.16
UniProt Q9UKA9|Q9UKA9-4	1.04 ± 0.021	0.985 ± 0.025	1.01 ± 0.014	0.989 ± 0.045	0.947 ± 0.051	0.955 ± 0.036	0.963 ± 0.029	0.906 ± 0.027
UniProt Q9Y3D9|J3QLR8	1.01 ± 0.17	1.01 ± 0.19	1.61 ± 0.35	1.69 ± 0.093	1.771 ± 0.00083	1.61 ± 0.061	1.49 ± 0.28	1.73 ± 0.19
UniProt Q9H832|Q9H832-2	1.04 ± 0.06	0.987 ± 0.061	0.9687 ± 0.0042	1.12 ± 0.056	0.927 ± 0.013	0.934 ± 0.043	0.91 ± 0.034	0.963 ± 0.064
UniProt Q9UKV8	1.08 ± 0.065	1.14 ± 0.053	1.06 ± 0.045	1.11 ± 0.053	1.1 ± 0.026	1.07 ± 0.078	1.07 ± 0.057	1.05 ± 0.061
TESC (UniProt Q96BS2)	1.01 ± 0.035	0.983 ± 0.071	0.985 ± 0.095	0.968 ± 0.16	0.907 ± 0.074	0.932 ± 0.092	0.926 ± 0.073	0.915 ± 0.09
UniProt Q9BTY7	0.967 ± 0.086	0.856 ± 0.056	1.07 ± 0.088	1.05 ± 0.033	1.03 ± 0.082	0.998 ± 0.049	0.924 ± 0.18	1.03 ± 0.14
EXOSC4 (UniProt Q9NPD3)	1.07 ± 0.061	0.988 ± 0.057	0.996 ± 0.015	0.994 ± 0.11	1.12 ± 0.023	1.12 ± 0.095	1.11 ± 0.089	1.16 ± 0.054
SEC63 (UniProt Q9UGP8)	0.964 ± 0.023	0.977 ± 0.022	0.935 ± 0.045	0.926 ± 0.036	0.913 ± 0.073	0.927 ± 0.026	0.93 ± 0.022	0.897 ± 0.03
UniProt Q9Y2X0-2|Q9Y2X0-3|Q9Y2X0	1.09 ± 0.2	1.07 ± 0.21	1.04 ± 0.17	1.16 ± 0.28	1.08 ± 0.21	1.11 ± 0.16	1.12 ± 0.18	1.04 ± 0.19
UniProt Q9NVI7-2	1.07 ± 0.062	1.16 ± 0.085	1.34 ± 0.083	1.56 ± 0.18	1.79 ± 0.32	1.9 ± 0.29	2.04 ± 0.29	2.11 ± 0.29
UniProt Q9UJX6|Q9UJX6-2	1.3 ± 0.28	1.33 ± 0.37	1.18 ± 0.28	1.26 ± 0.47	1.3 ± 0.37	1.25 ± 0.46	1.12 ± 0.31	1.22 ± 0.48
UniProt Q9BSF4	1.16 ± 0.16	1.09 ± 0.11	1.12 ± 0.085	1.11 ± 0.027	1.18 ± 0.091	1.17 ± 0.037	0.972 ± 0.071	0.97875 ± 0.0002
UniProt Q9UG63|Q9UG63-2	1.1 ± 0.076	1.11 ± 0.014	1.07 ± 0.072	1.35 ± 0.072	1.83 ± 0.061	2.15 ± 0.12	2.39 ± 0.11	2.744 ± 0.018
UniProt Q9NQS7|Q9NQS7-2	1.16 ± 0.11	1.2 ± 0.24	1.31 ± 0.089	1.28 ± 0.14	1.49 ± 0.21	1.6 ± 0.17	1.72 ± 0.11	1.97 ± 0.29
UniProt Q9Y2S2|Q9Y2S2-2	1.09 ± 0.12	0.991 ± 0.11	0.974 ± 0.12	0.971 ± 0.11	0.948 ± 0.12	0.922 ± 0.13	0.946 ± 0.15	0.912 ± 0.18
UniProt Q969P0|Q969P0-3	1.02 ± 0.066	1 ± 0.048	0.961 ± 0.07	0.956 ± 0.058	0.932 ± 0.069	0.932 ± 0.049	0.953 ± 0.053	0.919 ± 0.077
STUB1 (UniProt Q9UNE7)	0.948 ± 0.056	0.8985 ± 0.0031	1.02 ± 0.1	1.03 ± 0.027	1.01 ± 0.078	1.01 ± 0.012	1.01 ± 0.049	1.03 ± 0.081
UniProt Q969H8	0.971 ± 0.023	0.949 ± 0.034	0.884 ± 0.026	0.85 ± 0.019	0.834 ± 0.05	0.853 ± 0.057	0.8 ± 0.046	0.764 ± 0.085
FBXO28 (UniProt Q9NVF7)	1.09 ± 0.028	1.08 ± 0.13	1.28 ± 0.18	1.31 ± 0.099	1.39 ± 0.12	1.47 ± 0.12	1.42 ± 0.28	1.61 ± 0.25
MTMR6 (UniProt Q9Y217)	1.068 ± 0.0063	1.02 ± 0.027	0.967 ± 0.016	0.969 ± 0.01	0.93 ± 0.031	0.907 ± 0.0098	0.947 ± 0.034	0.913 ± 0.042
UniProt Q9H944|B7ZBQ3	1 ± 0.046	1.01 ± 0.05	0.928 ± 0.034	0.984 ± 0.019	0.976 ± 0.025	0.986 ± 0.029	0.9381 ± 0.0083	0.934 ± 0.029
UniProt Q96EM0	0.976 ± 0.19	0.971 ± 0.15	0.869 ± 0.093	0.892 ± 0.11	1.02 ± 0.026	0.929 ± 0.095	0.85 ± 0.16	0.895 ± 0.085
UniProt Q9UJX5|Q9UJX5-3|Q9UJX5-2	1.2 ± 0.19	1.24 ± 0.3	1.15 ± 0.19	1.27 ± 0.23	1.25 ± 0.27	1.23 ± 0.32	1.2 ± 0.23	1.13 ± 0.17
UniProt Q9Y3L3|Q9Y3L3-2	0.998 ± 0.025	1 ± 0.045	0.994 ± 0.018	0.988 ± 0.099	0.981 ± 0.04	0.991 ± 0.052	0.958 ± 0.019	1.01 ± 0.034
LUC7L2 (UniProt Q9Y383)	1.09 ± 0.11	1.4 ± 0.08	1.58 ± 0.098	1.54 ± 0.18	1.56 ± 0.12	1.66 ± 0.12	1.74 ± 0.15	1.7 ± 0.16
FN3KRP (UniProt Q9HA64)	0.9717 ± 0.0097	0.991 ± 0.014	0.927 ± 0.032	0.913 ± 0.061	0.905 ± 0.042	0.884 ± 0.031	0.89 ± 0.047	0.868 ± 0.051
